“And” between values parts separate entries of the source, which are not always exact repeats. Identical values can stand only once. The source made the active and inactive calls.
What was measured:
[1] = test system: PRMT1 (protein arginine N-methyltransferase 1); assay: PRMT1 binders on small-molecule microarrays, primary screen, biochemical, small-molecule microarray, 635 nm fluorescence (AID 1088); conditions: small-molecule microarray binding, higher = more signal;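 also: binding of Prmt1 protein to compounds spotted on small-molecule microarray slides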
[2] = yeast growth modulation, basal conditions, primary screen, YJM789 clinical isolate, OD600, 24 h (AID 1089);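 also: growth of clinical yeast isolate S. cerevisiae YJM 789 seeded 1000 cells per well; test concentration not given here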; conditions: S. cerevisiae YJM789 growth, higher = more signal, called active from +8 up or from −8 down
[3] = fission yeast growth modulation, primary screen, strain 972, OD600, 24 h, no modulator (AID 1090);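 also: basal condition with compound alone and no growth modifier present; test concentration not given here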; conditions: S. pombe 972 growth, higher = more signal, called active from +8 up or from −8 down
[4] = S. cerevisiae growth modulation with rapamycin, primary screen, strain BY4716, OD600, 96 h (AID 1091); conditions: higher = more signal, called active from +8 up or from −8 down; also: test concentration not given here
[5] = molecular target: Torsin-1A-interacting protein 2 (Homo sapiens) (UniProt Q8NFQ8); assay: LULL1 binders on small-molecule microarray, primary screen, cell lysate, human LULL1 lysate, 635/667 nm fluorescence (AID 1092); conditions: hLULL1 lysate binding, 635 nm fluorescence, higher = more signal;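 also: probe is lysate of COS7 cells overexpressing human LULL1; score merges per-feature 667 nm fluorescence with signal-to-noise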
[6] = E. coli growth modulation, two-sided OD650, primary screen, E. coli filamentation project, strain DRC41, 24 h (AID 1093); conditions: OD650, 24 h, higher = more signal, called active from +8 up or from −8 down;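 also: MC1000 strain lacking acrAB efflux and sulA so SOS filamentation is blocked; test concentration not given here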
[7] = small-molecule microarray binders of probe aLefty2, primary screen, biochemical, biotinylated probe, 635/667 nm fluorescence (AID 1094); conditions: higher = more signal;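 also: score merges spot fluorescence near 667 nm with spot signal-to-noise ratio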
[8] = test system: Noggin (protein binding on small-molecule microarray); assay: Noggin binders on small-molecule microarray, primary screen, biochemical, 635/667 nm fluorescence (AID 1095); conditions: 635 nm fluorescence, higher = more signal;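 also: score merges 667 nm feature fluorescence with signal to noise over triplicate slides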
[9] = molecular target: Neurogenic locus notch homolog protein 3 (Homo sapiens) (UniProt Q9UM47); assay: NOTCH3 binders on small-molecule microarray, primary screen, biochemical, 635/667 nm fluorescence (AID 1096); conditions: NOTCH3 binding, 635 nm fluorescence, higher = more signal
[10] = small-molecule microarray binders of probe aEGFR, primary screen, biochemical, biotinylated probe, 635/667 nm fluorescence (AID 1097); conditions: higher = more signal;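 also: probe is a biotinylated anti-EGFR antibody binding compounds printed on slides; score combines fluorescence near 667 nm and signal to noise of each spot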

Chain of Neurogenic locus notch homolog protein 3 (Homo sapiens) (Q9UM47 whole entry, looked up): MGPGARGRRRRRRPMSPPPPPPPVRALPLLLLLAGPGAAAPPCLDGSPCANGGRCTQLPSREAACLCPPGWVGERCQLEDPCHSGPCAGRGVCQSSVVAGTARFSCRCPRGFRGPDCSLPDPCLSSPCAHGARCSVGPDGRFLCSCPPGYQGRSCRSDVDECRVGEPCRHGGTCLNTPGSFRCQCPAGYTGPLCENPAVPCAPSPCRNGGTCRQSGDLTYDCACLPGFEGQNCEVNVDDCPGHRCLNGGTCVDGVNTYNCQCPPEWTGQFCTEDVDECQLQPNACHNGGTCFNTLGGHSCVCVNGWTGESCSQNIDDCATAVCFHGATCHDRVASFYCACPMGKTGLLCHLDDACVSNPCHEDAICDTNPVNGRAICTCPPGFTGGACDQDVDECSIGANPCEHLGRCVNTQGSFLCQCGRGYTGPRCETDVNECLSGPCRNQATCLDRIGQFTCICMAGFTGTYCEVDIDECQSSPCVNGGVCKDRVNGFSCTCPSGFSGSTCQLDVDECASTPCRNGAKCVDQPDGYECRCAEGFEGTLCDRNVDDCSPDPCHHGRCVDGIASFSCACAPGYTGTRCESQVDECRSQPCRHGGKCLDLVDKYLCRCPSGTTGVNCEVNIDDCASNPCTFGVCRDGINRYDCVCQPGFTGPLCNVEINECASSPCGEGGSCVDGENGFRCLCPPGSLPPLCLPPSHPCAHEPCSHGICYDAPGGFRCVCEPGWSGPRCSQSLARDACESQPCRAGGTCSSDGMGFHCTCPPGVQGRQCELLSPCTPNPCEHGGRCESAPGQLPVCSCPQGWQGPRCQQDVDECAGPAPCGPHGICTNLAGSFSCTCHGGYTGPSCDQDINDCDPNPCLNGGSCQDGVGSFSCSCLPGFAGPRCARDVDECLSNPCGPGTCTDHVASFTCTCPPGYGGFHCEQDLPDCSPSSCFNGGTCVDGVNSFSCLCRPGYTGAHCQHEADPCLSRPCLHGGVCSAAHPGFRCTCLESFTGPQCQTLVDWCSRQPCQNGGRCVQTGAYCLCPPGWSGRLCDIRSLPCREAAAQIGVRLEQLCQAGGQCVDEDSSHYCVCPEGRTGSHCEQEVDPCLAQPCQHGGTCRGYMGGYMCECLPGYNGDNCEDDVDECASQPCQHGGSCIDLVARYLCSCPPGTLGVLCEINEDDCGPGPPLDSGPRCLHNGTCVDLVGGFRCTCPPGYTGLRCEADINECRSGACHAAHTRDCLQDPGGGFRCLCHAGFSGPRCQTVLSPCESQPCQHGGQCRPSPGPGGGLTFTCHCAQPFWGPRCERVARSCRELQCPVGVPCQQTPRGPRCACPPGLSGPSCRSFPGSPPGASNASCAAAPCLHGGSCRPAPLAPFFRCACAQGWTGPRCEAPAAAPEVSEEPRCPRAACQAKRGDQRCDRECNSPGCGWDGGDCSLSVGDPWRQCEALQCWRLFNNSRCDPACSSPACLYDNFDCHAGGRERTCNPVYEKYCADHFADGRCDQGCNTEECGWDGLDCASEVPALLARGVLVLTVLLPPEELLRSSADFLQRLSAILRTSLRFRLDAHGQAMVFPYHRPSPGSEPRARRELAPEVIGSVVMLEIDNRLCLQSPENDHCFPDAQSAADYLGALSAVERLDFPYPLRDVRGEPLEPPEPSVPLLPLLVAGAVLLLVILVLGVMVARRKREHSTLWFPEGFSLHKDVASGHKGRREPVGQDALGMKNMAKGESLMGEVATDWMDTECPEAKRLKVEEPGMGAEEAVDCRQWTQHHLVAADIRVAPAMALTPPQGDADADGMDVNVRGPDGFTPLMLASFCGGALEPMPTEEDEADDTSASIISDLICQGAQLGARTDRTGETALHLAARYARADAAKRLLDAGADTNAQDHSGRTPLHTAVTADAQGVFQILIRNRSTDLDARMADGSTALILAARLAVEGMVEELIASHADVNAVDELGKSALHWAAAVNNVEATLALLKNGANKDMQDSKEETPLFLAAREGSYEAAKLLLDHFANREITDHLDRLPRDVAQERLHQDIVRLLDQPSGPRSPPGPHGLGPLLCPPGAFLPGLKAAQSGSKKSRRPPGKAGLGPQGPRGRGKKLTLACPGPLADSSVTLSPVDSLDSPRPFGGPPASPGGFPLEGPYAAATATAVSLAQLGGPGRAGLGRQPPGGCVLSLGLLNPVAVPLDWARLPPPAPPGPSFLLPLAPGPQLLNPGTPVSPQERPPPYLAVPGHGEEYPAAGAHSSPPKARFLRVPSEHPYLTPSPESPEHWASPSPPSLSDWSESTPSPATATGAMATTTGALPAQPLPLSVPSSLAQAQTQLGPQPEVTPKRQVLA
Chain of Torsin-1A-interacting protein 2 (Homo sapiens) (Q8NFQ8 whole entry, looked up): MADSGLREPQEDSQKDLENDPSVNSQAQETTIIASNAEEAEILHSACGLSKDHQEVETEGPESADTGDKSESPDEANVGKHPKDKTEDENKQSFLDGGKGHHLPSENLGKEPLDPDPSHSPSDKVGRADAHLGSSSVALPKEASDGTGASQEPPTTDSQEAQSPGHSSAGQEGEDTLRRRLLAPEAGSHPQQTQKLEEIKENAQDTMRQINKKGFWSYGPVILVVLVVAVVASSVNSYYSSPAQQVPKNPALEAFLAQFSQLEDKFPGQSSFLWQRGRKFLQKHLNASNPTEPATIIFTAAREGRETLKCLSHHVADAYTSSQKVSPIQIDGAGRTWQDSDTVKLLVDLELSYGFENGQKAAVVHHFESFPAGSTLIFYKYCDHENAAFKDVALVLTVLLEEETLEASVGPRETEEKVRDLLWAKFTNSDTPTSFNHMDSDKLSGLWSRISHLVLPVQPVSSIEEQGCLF

| Structure (SMILES) | composite z-score [1] | z-score [2] | z-score [3] | z-score [4] | composite z-score [5] | z-score [6] | composite z-score [7] | composite z-score [8] | composite z-score [9] | composite z-score [10] |
| --- | --- | --- | --- | --- | --- | --- | --- | --- | --- | --- |
| C=CCN(C(=O)C(c1cccs1)N(C(=O)/C=C\C(=O)O)c1c(Cl)cccc1CO)C(C)(C)C (stereo not given) | -0.971 and -0.911 | -0.0947 (inactive) and -0.689 (inactive) | -0.588 (inactive) and -0.587 (inactive) | -0.351 (inactive) and -0.595 (inactive) | -0.586 and 0.277 | -0.717 (inactive) and -1.18 (inactive) | 0.0765 and 0.231 | -3.47 and -2.85 | -1.89 and -1.83 | -0.309 and -0.338 |
| CO[C@@H]1COC(=O)CC=C[C@H](C)COC(=O)[C@H](C)NC(=O)CC=C[C@H]1C | 1.38 | 1.19 (inactive) | 1.04 (inactive) | 1.25 (inactive) | -0.654 | 0.18 (inactive) | -0.235 | 1.68 | 0.438 | -0.157 |
| COC(=O)C1=C(C)N(Cc2ccccc2)C2=C3C(=O)N(C)C(=O)[C@@H]3[C@@](O)(C(=O)OC)C(=O)N2[C@@H]1c1ccccc1 | 0.471 and 0.0202 | 0.0264 (inactive) and -1.64 (inactive) | -0.774 (inactive) and -1.87 (inactive) | -0.807 (inactive) and -0.913 (inactive) | 0.0055 and 0.222 | 0.858 (inactive) and -0.0481 (inactive) | 0.0494 and -0.184 | 0.34 and 0.538 | 0.182 and 0.361 | -0.138 and 0.131 |
| C#CCN1C(/C=C/c2ccccc2)C(=O)OC[C@H]1c1ccccc1 (stereo not given in full) | -0.0815 and 0.365 | -3.12 (inactive) and -0.539 (inactive) | -7.61 (inactive) and -3.7 (inactive) | -3.5 (inactive) and -1.57 (inactive) | 0.447 and 2.09 | 1.07 (inactive) and 0.53 (inactive) | -0.0766 and -0.215 | 0.899 and 0.231 | 0.719 and 0.768 | -0.0304 and -0.0311 |
| COC(=O)C1=C(C)N(Cc2ccccc2)[C@]23O[C@](C(=O)OC)(C(=O)N2[C@@H]1c1ccccc1)[C@@H](C(=O)OC)[C@H]3C(=O)OC | -0.584 and 0.5 | 0.464 (inactive) and 0.457 (inactive) | -0.0252 (inactive) and -0.671 (inactive) | 0.667 (inactive) and 0.334 (inactive) | 0.19 and 0.0032 | 0.305 (inactive) and 0.28 (inactive) | -0.277 and -0.259 | -0.803 and 0.77 | -1.21 and 0.287 | -0.173 and -0.115 |
| CO[C@@H]1C=CCC(=O)N2CCC[C@H]2C(=O)OC[C@H](C)C(=O)OC[C@H]1C | 0.59 | 0.741 (inactive) | -0.295 (inactive) | -0.606 (inactive) | -0.246 | 0.714 (inactive) | -0.0693 | 1.41 | -0.13 | 0.163 |
| C=C[C@H](OC)[C@@H](O)c1ccc(OCCO)cc1 | -0.801 and -0.822 | -0.146 (inactive) and 0.665 (inactive) | 0.363 (inactive) and -0.412 (inactive) | 0.573 (inactive) and 0.329 (inactive) | -0.517 and -0.64 | -0.0467 (inactive) and 0.606 (inactive) | -0.242 and -0.0736 | -2.2 and -1.82 | -1.56 and -0.724 | -0.313 and -0.314 |
| C=CCN(CCCCC)C(=O)C1N(c2c(Cl)cccc2CO)C(=O)C2C(C(=O)O)C3C=CC21O3 (stereo not given) | 0.0842 and -0.629 | 0.006 (inactive) and 0.769 (inactive) | -0.456 (inactive) and -0.0109 (inactive) | 0.59 (inactive) and 0.045 (inactive) | -0.445 and -0.75 | 0.31 (inactive) and 0.437 (inactive) | 0.156 and -0.0555 | -2.4 and -2.23 | -0.676 and -0.842 | -0.441 and -0.411 |
| C=CCN(C(=O)C1N(c2c(Cl)cccc2CO)C(=O)C2C(C(=O)O)C3C=CC21O3)C(C)(C)C (stereo not given) | -0.17 and -0.656 | 0.61 (inactive) and -1.92 (inactive) | 0.857 (inactive) and -1.43 (inactive) | -0.509 (inactive) and -0.74 (inactive) | 0.893 and -1.28 | 2.58 (inactive) and 1.44 (inactive) | -0.359 and -0.152 | -1.7 and -1.45 | -0.873 and -0.616 | -0.403 and -0.366 |
| C[N+](C)(C)CCCCNC(=O)[C@@H]1C[C@@H]2C(=O)N[C@@H](CCCC[N+](C)(C)C)C(=O)N2[C@@H]1c1cccc(OCCO)c1 | 1.53 and 0.995 | 1.27 (inactive) and 0.389 (inactive) | -0.352 (inactive) and -0.297 (inactive) | -0.483 (inactive) and -1.92 (inactive) | 0.864 and 2.09 | 0.616 (inactive) and 0.374 (inactive) | 0.387 and 0.268 | 2.03 and 1.71 | 1.05 and 1.09 | 0.399 and 0.56 |
